{
  "source": "PubChem BioAssay AID1039",
  "about": "(National Center for Advancing Translational Sciences (NCATS), 2008)",
  "note": "Active and inactive are the calls of the source. Entries that show only a call come without a potency. The call rests on the fitted dose curve.",
  "data": [
    {"assay": "Normal 2 Cell Viability Secondary Assay for qHTS Assay for Epigenetic Modulators", "details": "Normal 2 bronchial epithelial viability, MTS, 4 days", "text": "NIH Molecular Libraries Screening Centers Network [MLSCN] NIH Chemical Genomics Center [NCGC] MLSCN Grant: 1 X01 MH079860-01 Assay Provider: Elisabeth D. Martinez, University of Texas SW Medical Center NCGC Assay Overview: This secondary assay characterizes selected actives identified in the qHTS of the Locus Derepression (LDR) assay (PubChem AID 597). The LDR assay detects the derepression of a GFP reporter that is stably integrated in a region of the genome of murine c127i mammary cells that is presumably silenced. Compounds that cause derepression of the locus to express GFP are identified by enumerating GFP positive cells using a laser-scanning microplate cytometer. Selected LDR actives were assayed for killing of Normal 2, a patient-derived normal bronchial epithelial line matched to NSCLC 2, a nonsmall cell lung carcinoma line from the same patient. The Normal 2 line assays the cytoxicity of test compounds on normal lung cells. Normal 2 cell viability was measured using Cell Titer 96 AQueous One (Promega), an assay which detects the ability of metabolically active cells to reduce a tetrazolium salt substrate (MTS), into a soluble formazan product that can be measured by colorimetry.\nNCGC Assay Protocol Summary Normal 2 cells were plated in 96-well flat bottom tissue culture dishes (Corning) and grown overnight at 37 C and 5% CO2, then treated with compounds, incubated 4 days, and assayed for viability using the Cell Titer 96 AQueous One kit (Promega) according to the manufacturer's protocol. Absorbance at 490 nm and 650 nm (reference) was measured by a Spectra Max (Molecular Devices). Data were normalized to the untreated control (100% viability). Each cell line was tested in one or two independent assays, each containing 4 or 8 replicates. For further details, see R.L. Johnson, W. Huang, A. Jadhav, C.P. Austin, J. Inglese, E.D. Martinez, A Quantitative High-Throughput Screen Identifies Potential Epigenetic Modulators of Gene Expression, Analytical Biochemistry (2007), doi: 10.1016/j.ab.2007.12.028", "values": [
      {"molecule": "CC(C)C(=O)NC(c1ccco1)c1ccc2cccnc2c1O", "note": "(stereo not drawn)", "Potency": "10 µM (active)"},
      {"molecule": "O=Nc1ccc(O)c2ncccc12", "Potency": "9 µM (active)"},
      {"molecule": "CC(C)C(=O)NC(c1ccco1)c1cc([N+](=O)[O-])c2cccnc2c1O", "note": "(stereo not drawn)", "Potency": "2 µM (active)"},
      {"molecule": "CC(/C=C/C(=O)NO)=C\\[C@@H](C)C(=O)c1ccc(N(C)C)cc1", "outcome": "inactive"},
      {"molecule": "CC(C)C(=O)NC(c1ccc(N(C)C)cc1)c1ccc2cccnc2c1O", "note": "(stereo not drawn)", "Potency": "5 µM (active)"},
      {"molecule": "CN1C(=S)SC(c2ccccc2)N(C)C1c1ccccc1", "note": "(stereo not drawn)", "outcome": "inactive"},
      {"molecule": "O=C(CSc1cccc2cccnc12)NCc1ccccc1", "outcome": "inactive"},
      {"molecule": "O=C(CSc1cccc2cccnc12)N1CCCC1", "outcome": "inactive"}
    ]}
  ]
}
